# Activity calls are given as the source filed them.
# What was measured:
# [1] = system: PRMT1 (protein arginine N-methyltransferase 1); assay: PRMT1 binders on small-molecule microarrays, primary screen, biochemical, small-molecule microarray, 635 nm fluorescence (AID 1088); conditions: small-molecule microarray binding, higher = more signal;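 note: binding of Prmt1 protein to compounds spotted on small-molecule microarray slides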
# [2] = yeast growth modulation, basal conditions, primary screen, YJM789 clinical isolate, OD600, 24 h (AID 1089);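 note: growth of clinical yeast isolate S. cerevisiae YJM 789 seeded 1000 cells per well; test concentration not given here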; conditions: S. cerevisiae YJM789 growth, higher = more signal, called active from +8 up or from −8 down
# [3] = fission yeast growth modulation, primary screen, strain 972, OD600, 24 h, no modulator (AID 1090);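 note: basal condition with compound alone and no growth modifier present; test concentration not given here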; conditions: S. pombe 972 growth, higher = more signal, called active from +8 up or from −8 down
# [4] = S. cerevisiae growth modulation with rapamycin, primary screen, strain BY4716, OD600, 96 h (AID 1091); conditions: higher = more signal, called active from +8 up or from −8 down; note: test concentration not given here
# [5] = molecular target: Torsin-1A-interacting protein 2 (Homo sapiens) (UniProt Q8NFQ8); assay: LULL1 binders on small-molecule microarray, primary screen, cell lysate, human LULL1 lysate, 635/667 nm fluorescence (AID 1092); conditions: hLULL1 lysate binding, 635 nm fluorescence, higher = more signal;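 note: probe is lysate of COS7 cells overexpressing human LULL1; score merges per-feature 667 nm fluorescence with signal-to-noise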
# Sequence of Torsin-1A-interacting protein 2 (Homo sapiens) (Q8NFQ8 whole entry, looked up): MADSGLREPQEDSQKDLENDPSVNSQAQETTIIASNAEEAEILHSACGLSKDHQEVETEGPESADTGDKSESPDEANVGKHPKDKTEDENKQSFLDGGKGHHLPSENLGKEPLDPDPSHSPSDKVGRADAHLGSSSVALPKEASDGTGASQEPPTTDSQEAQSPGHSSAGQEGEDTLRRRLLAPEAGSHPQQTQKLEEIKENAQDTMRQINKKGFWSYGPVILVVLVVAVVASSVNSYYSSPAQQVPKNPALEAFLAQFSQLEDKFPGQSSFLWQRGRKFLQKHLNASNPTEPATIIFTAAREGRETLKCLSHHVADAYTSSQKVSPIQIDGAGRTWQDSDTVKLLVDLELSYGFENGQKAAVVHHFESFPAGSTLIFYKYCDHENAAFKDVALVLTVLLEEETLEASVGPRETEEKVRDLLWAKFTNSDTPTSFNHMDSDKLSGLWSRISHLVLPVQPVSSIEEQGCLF
# [6] = E. coli growth modulation, two-sided OD650, primary screen, E. coli filamentation project, strain DRC41, 24 h (AID 1093); conditions: OD650, 24 h, higher = more signal, called active from +8 up or from −8 down;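 note: MC1000 strain lacking acrAB efflux and sulA so SOS filamentation is blocked; test concentration not given here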
# [7] = small-molecule microarray binders of probe aLefty2, primary screen, biochemical, biotinylated probe, 635/667 nm fluorescence (AID 1094); conditions: higher = more signal;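 note: score merges spot fluorescence near 667 nm with spot signal-to-noise ratio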
# [8] = system: Noggin (protein binding on small-molecule microarray); assay: Noggin binders on small-molecule microarray, primary screen, biochemical, 635/667 nm fluorescence (AID 1095); conditions: 635 nm fluorescence, higher = more signal;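 note: score merges 667 nm feature fluorescence with signal to noise over triplicate slides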
# [9] = molecular target: Neurogenic locus notch homolog protein 3 (Homo sapiens) (UniProt Q9UM47); assay: NOTCH3 binders on small-molecule microarray, primary screen, biochemical, 635/667 nm fluorescence (AID 1096); conditions: NOTCH3 binding, 635 nm fluorescence, higher = more signal
# Sequence of Neurogenic locus notch homolog protein 3 (Homo sapiens) (Q9UM47 whole entry, looked up): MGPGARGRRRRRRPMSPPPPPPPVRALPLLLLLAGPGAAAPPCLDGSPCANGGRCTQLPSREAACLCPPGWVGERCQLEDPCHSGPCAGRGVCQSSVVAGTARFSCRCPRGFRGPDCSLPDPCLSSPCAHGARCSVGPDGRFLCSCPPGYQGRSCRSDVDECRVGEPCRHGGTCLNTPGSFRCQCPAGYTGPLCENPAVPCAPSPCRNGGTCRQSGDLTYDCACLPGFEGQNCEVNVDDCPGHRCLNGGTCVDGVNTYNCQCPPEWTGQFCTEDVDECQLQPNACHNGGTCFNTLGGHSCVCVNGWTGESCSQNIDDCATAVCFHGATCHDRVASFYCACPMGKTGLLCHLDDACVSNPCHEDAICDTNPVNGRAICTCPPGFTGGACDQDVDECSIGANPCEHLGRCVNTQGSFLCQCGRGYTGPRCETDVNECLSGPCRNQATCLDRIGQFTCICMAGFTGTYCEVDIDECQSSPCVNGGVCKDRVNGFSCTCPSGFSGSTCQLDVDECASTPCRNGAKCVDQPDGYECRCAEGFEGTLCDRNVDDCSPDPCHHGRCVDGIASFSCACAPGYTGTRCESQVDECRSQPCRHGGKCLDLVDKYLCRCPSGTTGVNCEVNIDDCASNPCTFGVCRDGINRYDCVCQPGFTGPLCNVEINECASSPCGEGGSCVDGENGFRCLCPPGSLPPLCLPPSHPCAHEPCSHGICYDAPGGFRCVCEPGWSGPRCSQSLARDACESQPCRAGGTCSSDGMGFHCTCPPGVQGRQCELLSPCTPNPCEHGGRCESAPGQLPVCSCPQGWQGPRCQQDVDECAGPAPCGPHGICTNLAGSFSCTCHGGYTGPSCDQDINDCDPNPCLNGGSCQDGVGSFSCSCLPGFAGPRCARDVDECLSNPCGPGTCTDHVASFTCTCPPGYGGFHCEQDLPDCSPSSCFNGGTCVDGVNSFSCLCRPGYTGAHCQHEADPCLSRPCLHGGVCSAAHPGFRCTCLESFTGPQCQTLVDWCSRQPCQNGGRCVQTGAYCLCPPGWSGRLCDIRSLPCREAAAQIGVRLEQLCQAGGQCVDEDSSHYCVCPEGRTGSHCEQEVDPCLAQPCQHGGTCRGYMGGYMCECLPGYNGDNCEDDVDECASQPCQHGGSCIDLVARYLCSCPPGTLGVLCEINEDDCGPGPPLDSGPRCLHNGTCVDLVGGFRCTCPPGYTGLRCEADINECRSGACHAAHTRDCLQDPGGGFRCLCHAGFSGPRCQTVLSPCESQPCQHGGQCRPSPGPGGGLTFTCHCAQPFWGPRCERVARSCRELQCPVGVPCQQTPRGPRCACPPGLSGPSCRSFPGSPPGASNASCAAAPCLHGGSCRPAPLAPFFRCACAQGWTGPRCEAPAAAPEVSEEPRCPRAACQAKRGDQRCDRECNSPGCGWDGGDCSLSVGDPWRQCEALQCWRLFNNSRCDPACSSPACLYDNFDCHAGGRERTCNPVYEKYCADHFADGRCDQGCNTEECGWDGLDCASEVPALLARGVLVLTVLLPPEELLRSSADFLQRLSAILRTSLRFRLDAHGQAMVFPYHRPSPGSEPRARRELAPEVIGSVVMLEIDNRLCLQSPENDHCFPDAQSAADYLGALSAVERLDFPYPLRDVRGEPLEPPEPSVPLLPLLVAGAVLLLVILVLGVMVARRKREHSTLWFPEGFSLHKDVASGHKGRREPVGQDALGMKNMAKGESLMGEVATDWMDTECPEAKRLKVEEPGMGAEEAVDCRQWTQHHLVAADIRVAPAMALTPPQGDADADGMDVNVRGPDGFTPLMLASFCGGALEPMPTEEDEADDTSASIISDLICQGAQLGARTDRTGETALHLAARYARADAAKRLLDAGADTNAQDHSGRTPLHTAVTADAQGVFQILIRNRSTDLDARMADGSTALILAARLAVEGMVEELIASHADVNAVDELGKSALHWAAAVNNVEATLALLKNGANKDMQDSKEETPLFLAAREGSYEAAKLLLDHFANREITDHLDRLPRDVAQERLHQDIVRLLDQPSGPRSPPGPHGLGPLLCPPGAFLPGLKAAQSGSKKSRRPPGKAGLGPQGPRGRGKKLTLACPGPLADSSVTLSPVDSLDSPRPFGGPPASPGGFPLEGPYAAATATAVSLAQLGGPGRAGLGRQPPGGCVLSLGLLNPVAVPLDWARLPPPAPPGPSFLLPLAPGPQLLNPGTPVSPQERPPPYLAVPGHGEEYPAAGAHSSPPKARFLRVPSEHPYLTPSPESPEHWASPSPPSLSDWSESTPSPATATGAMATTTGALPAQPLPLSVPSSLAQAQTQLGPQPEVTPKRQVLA
# [10] = small-molecule microarray binders of probe aEGFR, primary screen, biochemical, biotinylated probe, 635/667 nm fluorescence (AID 1097); conditions: higher = more signal;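 note: probe is a biotinylated anti-EGFR antibody binding compounds printed on slides; score combines fluorescence near 667 nm and signal to noise of each spot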
# [11] = system: Plasmodium falciparum Sir2 (PF13_0152, Sir2A); assay: pfSir2 binders on small-molecule microarrays, primary screen, biochemical, small-molecule microarray, 635 nm fluorescence (AID 1098); conditions: small-molecule microarray binding, fluorescence 635 nm; higher = more signal;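 note: score merges spot fluorescence intensity with its signal-to-noise ratio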
# [12] = small-molecule microarray binders of probe aDKK1, primary screen, biochemical, biotinylated probe, 635/667 nm fluorescence (AID 1099); conditions: higher = more signal;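 note: score merges 667nm spot fluorescence with signal to noise across triplicate slides; reference of the scale not given here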
# [13] = small-molecule microarray binders of probe aCHRDL2, primary screen, biochemical, biotinylated probe, 635/667 nm fluorescence (AID 1100); conditions: higher = more signal
# [14] = splicing luciferase reporter signal modulators, primary screen, spliceosome inhibition project, cell-based, HEK293, splice +/- reporter (AID 1101); conditions: luminescence, 24 h, higher = more signal, called active from +8 up or from −8 down;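 note: HEK293 cells carrying a splicing-competent luciferase reporter gene; test concentration not given here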
# [15] = molecular target: Fibroblast growth factor 10 (Homo sapiens) (UniProt O15520); assay: FGF10 binders on small-molecule microarrays, primary screen, biochemical, small-molecule microarray, 635 nm fluorescence (AID 1102); conditions: FGF10 binding, fluorescence 635 nm, higher = more signal
# Sequence of Fibroblast growth factor 10 (Homo sapiens) (O15520 whole entry, looked up): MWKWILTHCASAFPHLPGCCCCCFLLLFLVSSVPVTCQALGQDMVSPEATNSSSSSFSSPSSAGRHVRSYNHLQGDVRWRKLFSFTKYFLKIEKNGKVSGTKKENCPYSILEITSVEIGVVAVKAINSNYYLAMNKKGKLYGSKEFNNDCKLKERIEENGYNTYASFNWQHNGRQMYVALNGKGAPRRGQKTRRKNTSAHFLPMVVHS
# [16] = system: glycogen synthase kinase-3 (GSK3A per assay name; protocol says GSK3B); assay: GSK3 binders on small-molecule microarrays, primary screen, biochemical, small-molecule microarray, 635 nm fluorescence, GSK3A (AID 1103); conditions: small-molecule microarray binding, fluorescence 635 nm; higher = more signal; note: the record names both GSK3A and GSK3B
# [17] = molecular target: Epidermal growth factor receptor (Homo sapiens) (UniProt P00533); assay: EGFR binders on small-molecule microarrays, primary screen, biochemical, small-molecule microarray, 635 nm fluorescence (AID 1104); conditions: EGFR binding, higher = more signal;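 note: score merges 667 nm emission intensity with spot signal to noise over triplicate slides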
# Sequence of Epidermal growth factor receptor (Homo sapiens) (P00533 whole entry, looked up): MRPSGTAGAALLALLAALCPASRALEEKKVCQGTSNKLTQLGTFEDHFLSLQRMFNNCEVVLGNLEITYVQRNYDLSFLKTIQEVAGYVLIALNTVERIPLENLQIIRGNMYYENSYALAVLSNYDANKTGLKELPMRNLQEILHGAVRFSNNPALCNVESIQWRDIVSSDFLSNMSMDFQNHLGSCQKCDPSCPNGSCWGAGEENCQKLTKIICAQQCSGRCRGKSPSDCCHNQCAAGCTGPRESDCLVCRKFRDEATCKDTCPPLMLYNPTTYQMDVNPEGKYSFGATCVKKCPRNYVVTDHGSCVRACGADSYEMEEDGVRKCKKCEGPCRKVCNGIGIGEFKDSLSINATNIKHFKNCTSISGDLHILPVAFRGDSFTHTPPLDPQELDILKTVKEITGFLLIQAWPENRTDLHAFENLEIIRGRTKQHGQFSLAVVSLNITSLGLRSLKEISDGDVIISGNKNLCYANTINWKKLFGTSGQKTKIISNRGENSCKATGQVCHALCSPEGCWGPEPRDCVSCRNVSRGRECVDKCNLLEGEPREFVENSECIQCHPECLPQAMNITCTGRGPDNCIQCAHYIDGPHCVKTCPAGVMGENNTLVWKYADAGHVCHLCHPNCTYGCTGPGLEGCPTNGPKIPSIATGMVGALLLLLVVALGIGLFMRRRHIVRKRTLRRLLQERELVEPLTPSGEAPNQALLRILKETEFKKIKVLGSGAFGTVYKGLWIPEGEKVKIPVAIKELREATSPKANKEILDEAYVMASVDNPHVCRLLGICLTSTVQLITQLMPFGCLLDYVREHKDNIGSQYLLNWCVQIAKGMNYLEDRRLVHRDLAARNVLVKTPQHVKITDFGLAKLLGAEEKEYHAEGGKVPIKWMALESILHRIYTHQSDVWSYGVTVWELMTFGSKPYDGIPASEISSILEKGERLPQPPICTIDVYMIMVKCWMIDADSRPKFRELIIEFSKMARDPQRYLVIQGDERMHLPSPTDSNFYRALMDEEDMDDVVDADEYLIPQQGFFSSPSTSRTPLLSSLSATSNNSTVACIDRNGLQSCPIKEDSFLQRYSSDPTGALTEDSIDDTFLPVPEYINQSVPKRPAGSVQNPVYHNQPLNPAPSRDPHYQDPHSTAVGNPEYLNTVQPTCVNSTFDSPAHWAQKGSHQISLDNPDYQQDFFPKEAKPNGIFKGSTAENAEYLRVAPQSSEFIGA
# [18] = molecular target: Follistatin-related protein 3 (Homo sapiens) (UniProt O95633); assay: FSTL3 binders on small-molecule microarrays, primary screen, biochemical, small-molecule microarray, 635 nm fluorescence (AID 1105); conditions: FSTL3 binding, higher = more signal;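 note: score merges emission near 667 nm and signal to noise per printed spot across three slides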
# Sequence of Follistatin-related protein 3 (Homo sapiens) (O95633 whole entry, looked up): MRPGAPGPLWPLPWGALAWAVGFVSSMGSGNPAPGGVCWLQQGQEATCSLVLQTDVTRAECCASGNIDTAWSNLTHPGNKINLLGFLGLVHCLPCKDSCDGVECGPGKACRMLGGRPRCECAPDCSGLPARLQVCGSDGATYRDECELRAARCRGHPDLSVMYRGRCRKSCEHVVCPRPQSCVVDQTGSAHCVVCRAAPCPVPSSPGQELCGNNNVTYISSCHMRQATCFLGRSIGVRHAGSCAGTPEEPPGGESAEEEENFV
# [19] = molecular target: Dickkopf-related protein 1 (Homo sapiens) (UniProt O94907); assay: DKK1 binders on small-molecule microarrays, primary screen, biochemical, small-molecule microarray, 635 nm fluorescence scan (AID 1106); conditions: DKK1 binding, higher = more signal;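 note: score merges emission near 667 nm with signal to noise over three replicate slides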
# Sequence of Dickkopf-related protein 1 (Homo sapiens) (O94907 whole entry, looked up): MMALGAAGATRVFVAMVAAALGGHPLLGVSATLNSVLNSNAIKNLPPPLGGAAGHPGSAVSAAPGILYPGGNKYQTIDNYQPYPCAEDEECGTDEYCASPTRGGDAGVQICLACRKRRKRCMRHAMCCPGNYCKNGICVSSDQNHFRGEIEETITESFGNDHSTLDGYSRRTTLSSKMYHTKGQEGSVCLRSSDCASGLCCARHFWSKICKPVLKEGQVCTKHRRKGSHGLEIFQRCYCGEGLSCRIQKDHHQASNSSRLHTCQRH
# [20] = system: Inhibin beta A chain (activin A); assay: INHBA (activin A) binders on microarrays, primary screen, biochemical, small-molecule microarray, 635 nm fluorescence scan (AID 1107); conditions: small-molecule microarray binding, higher = more signal;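 note: mouse activin A protein probed at 4.33 µg/mL on printed slides; score merges bound-protein fluorescence near 667 nm with spot signal-to-noise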
Compound,composite z-score [1],z-score [2],z-score [3],z-score [4],composite z-score [5],z-score [6],composite z-score [7],composite z-score [8],composite z-score [9],composite z-score [10],composite z-score [11],composite z-score [12],composite z-score [13],z-score [14],composite z-score [15],composite z-score [16],composite z-score [17],composite z-score [18],composite z-score [19],composite z-score [20]
COC(=O)c1c(CC[C@@H](CO)NC(=O)N[C@H](Cc2ccccc2)Cn2cc(-c3ccccc3N)nn2)oc(C(C)=O)c1C(=O)OC,1.19,-0.231 (inactive),-1.15 (inactive),0.2 (inactive),1.05,0.382 (inactive),0.323,0.173,0.492,0.195,0.326,0.759,0.886,0.433 (inactive),0.865,0.355,-0.165,0.204,-0.299,0.95
COCCOC(=O)N1C(=O)[C@@]2(c3cc(C#CC4(O)CCCCCC4)ccc31)[C@H](c1ccc(OCCO)cc1)N1[C@H](c3ccccc3)[C@H](c3ccccc3)OC(=O)[C@H]1[C@@H]2C(=O)NC[C@H](O)c1ccccc1,1.55,2.19 (inactive),0.874 (inactive),6.86 (inactive),2.87,1.6 (inactive),-0.0212,0.816,1.03,-0.0555,0.933,0.0678,0.389,-0.268 (inactive),1.18,1.29,0.258,0.432,0.208,0.527
O=C1C[C@]2(c3ccc([N+](=O)[O-])cc3)C(=O)N(CCN3CCOCC3)c3cc(CO)ccc3[C@H]2N1CC12CC3CC(CC(C3)C1)C2,-0.286,-1.31 (inactive),-0.324 (inactive),-2.77 (inactive),1.81,0.679 (inactive),0.0023,-0.323,0.111,-0.156,0.39,0.398,0.793,0.14 (inactive),-0.629,0.163,-1,-0.258,-1.22,0.6
O=C1[C@H]2[C@H]3[C@H](O)[C@H](O)CC(=NOC[C@@H](O)COCc4ccco4)[C@H]3CC[C@H]2C(=O)N1Cc1ccc2c(c1)OCO2,1.29,-0.285 (inactive),-0.279 (inactive),-1.09 (inactive),-0.829,0.617 (inactive),-0.29,0.154,-0.0875,-0.0039,0.285,0.534,-1.5,0.204 (inactive),0.11,1.28,0.986,0.83,1.39,0.0751
CCCNC(=O)OC[C@H]1O[C@H](CCON=C[C@@H](OC)[C@H](C)C=CCC(=O)OC)C=C[C@@H]1Oc1ccc(OC)cc1,1.17,-1.01 (inactive),0.141 (inactive),-0.0988 (inactive),0.524,0.294 (inactive),-0.0519,0.194,-0.31,-0.136,0.638,-0.305,-0.528,-0.213 (inactive),0.463,-0.0589,0.15,0.109,0.482,0.717
C=C(COC)/C(=C/C[C@H](OC(=O)c1ccncc1)c1ccc(CO)o1)c1cc(C(=O)OC)ccc1OC,1.55,-0.787 (inactive),0.132 (inactive),-0.443 (inactive),1.84,0.55 (inactive),0.0421,0.834,1.12,-0.112,1.69,-0.0393,-0.0885,-0.647 (inactive),1.37,0.637,0.0603,1.15,0.82,1.34
CCc1cc2c(nc1CC)CCN(CCC(C)=NOC[C@@H](O)COCc1ccco1)C2,1.54,-0.907 (inactive),-0.871 (inactive),-0.935 (inactive),-1.51,0.903 (inactive),0.469,1.68,1.05,0.441,1.54,0.0564,0.202,-0.0287 (inactive),0.529,1.3,1.78,1.5,1.7,2.1
NC(=O)NCC#Cc1ccc2c(c1)[C@]1(C(=O)N2)[C@H](c2ccc(O)cc2)N2[C@H](c3ccccc3)[C@H](c3ccccc3)OC(=O)[C@H]2[C@@H]1C(=O)N1CCCCCCC1,1.53,1 (inactive),-0.447 (inactive),1.24 (inactive),1.55,0.951 (inactive),1.24,1.55,1.01,0.511,1.08,1.8,1.08,0.445 (inactive),0.593,-0.018,0.356,1.28,0.408,1.4
COC(=O)[C@]1(CO)N=C(c2ccc(OCCCO)cc2)O[C@@H]1c1ccccc1N=[N+]=[N-],1.53,-0.726 (inactive),-0.683 (inactive),-1.12 (inactive),3.19,0.269 (inactive),-0.0639,1.82,0.298,-0.162,0.428,0.341,0.194,-0.121 (inactive),1.36,0.521,0.384,0.393,0.356,0.653
C[C@H](c1ccccc1)N1C(=O)[C@H]2[C@@H]3C(=CC[C@H]2C1=O)C(=O)[C@H]1O[C@H]1[C@H]3O,-0.511,0.389 (inactive),-1.84 (inactive),0.292 (inactive),-0.597,-0.295 (inactive),-0.0305,0.447,0.172,-0.138,0.816,-0.191,-0.559,4.45 (inactive),0.388,0.359,0.626,0.359,0.87,0.527

# Source: PubChem BioAssay
